Data: PubChem BioAssay AID1159580 (chemical genetic matrix, 2015)
Out of some 5,500 compounds screened, about 2,000 (36%) were called active. Not shown: some 18% with an inconclusive outcome. Rule as the data show it: active = normalized growth mostly below about 0.91 (no sharp cut-off); inconclusive = no clear call, values can overlap the other calls; inactive = mostly above about 0.92. The list shows a part of the results.

Experiment: chemical genetic growth profiling, strain panel (AID 1159580);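 also: tested at 20 µM; growth read once vehicle control cultures reached saturation at 30 °C; 1 = growth at the plate median or of vehicle wells; lower values mean less growth of the strain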
Details: S. cerevisiae deletion strains, growth OD

Measured: normalized growth

O=c1oc2ccccc2cc1O
inactive: locus YAL021C, strain ccr4, active compounds read low 0.986 | locus YAL026C, strain drs2, active compounds read low 0.975 | locus YAL030W, strain snc1, active compounds read low 0.993 | locus YBL061C, strain skt5, active compounds read low 0.993 | locus YBR009C, strain hhf1, active compounds read low 1 | locus YBR021W, strain FUR4, active compounds read low 1.03 | locus YBR023C, strain chs3, active compounds read low 0.993 | locus YBR171W, strain sec66, active compounds read low 0.977 | locus YBR229C, strain ROT2, active compounds read low 1.03 | locus YBR231C, strain swc5, active compounds read low 1.01 | locus YBR279W, strain paf1, active compounds read low 0.994 | locus YCL011C, strain gbp2, active compounds read low 1.01 | locus YCL016C, strain dcc1, active compounds read low 0.999 | locus YCL029C, strain bik1, active compounds read low 1.02 | locus YCL061C, strain MRC1, active compounds read low 0.991 | locus YCL069W, strain vba3, active compounds read low 0.968 | locus YCR088W, strain abp1, active compounds read low 0.986 | locus YDL005C, strain med2, active compounds read low 0.986 | locus YDL035C, strain GPR1, active compounds read low 1.06 | locus YDL040C, strain nat1, active compounds read low 0.994 | locus YDL074C, strain BRE1, active compounds read low 1.13 | locus YDL101C, strain DUN1, active compounds read low 1.01 | locus YDL134C, strain PPH21, active compounds read low 1.07 | locus YDL185W, strain tfp1, active compounds read low 0.998 | locus YDL192W, strain arf1, active compounds read low 1.03 | locus YDR001C, strain nth1, active compounds read low 0.984 | locus YDR069C, strain doa4, active compounds read low 0.991 | locus YDR101C, strain arx1, active compounds read low 0.991 | locus YDR137W, strain rgp1, active compounds read low 0.969 | locus YDR159W, strain sac3, active compounds read low 1.03 | locus YDR162C, strain NBP2, active compounds read low 1.04 | locus YDR195W, strain ref2 1.01 | locus YDR297W, strain sur2, active compounds read low 0.989 | locus YDR318W, strain mcm21, active compounds read low 0.995 | locus YDR334W, strain swr1, active compounds read low 0.96 | locus YDR335W, strain msn5, active compounds read low 1 | locus YDR388W, active compounds read low 0.992 | locus YDR392W, strain spt3, active compounds read low 0.983 | locus YDR502C, strain sam2, active compounds read low 0.986 | locus YEL003W, strain gim4, active compounds read low 0.993 | locus YEL037C, strain rad23, active compounds read low 0.979 | locus YEL061C, strain CIN8 (second series), active compounds read low 0.976 | locus YER015W, strain faa2, active compounds read low 1.01 | locus YER016W, strain bim1, active compounds read low 1 | locus YER110C, active compounds read low 0.974 | locus YER111C, strain swi4, active compounds read low 0.988 | locus YER155C, strain BEM2 (second series), active compounds read low 0.989 | locus YER155C, strain BEM2, active compounds read low 1.02 | locus YER167W, strain BCK2, active compounds read low 1.03 | locus YFR010W, strain ubp6, active compounds read low 0.963 | locus YGL078C, strain dbp3, active compounds read low 0.953 | locus YGL086W, strain mad1, active compounds read low 0.994 | locus YGL167C, strain pmr1, active compounds read low 0.99 | locus YGL173C, strain kem1, active compounds read low 0.996 | locus YGL227W, strain vid30, active compounds read low 0.995 | locus YGL240W, strain doc1, active compounds read low 0.984 | locus YGL248W, strain PDE1, active compounds read low 1.04 | locus YGL253W, strain hxk2, active compounds read low 0.994 | locus YGR135W, strain pre9, active compounds read low 0.969 | locus YGR252W, strain gcn5, active compounds read low 0.924 | locus YHR013C, strain ard1, active compounds read low 1.04 | locus YHR027C, strain rpn1, active compounds read low 0.986 | locus YHR079C, strain IRE1 (second series), active compounds read low 0.986 | locus YHR094C, strain hxt1, active compounds read low 0.989 | locus YHR129C, strain ARP1, active compounds read low 1.06 | locus YHR142W, strain chs7, active compounds read low 0.974 | locus YHR200W, strain rpn10, active compounds read low 0.983 | locus YIL066C, strain RNR3, active compounds read low 1.04 | locus YIL073C, strain SPO22, active compounds read low 1.08 | locus YIL125W, strain kgd1, active compounds read low 1 | locus YIR030C, strain dcg1, active compounds read low 1 | locus YJL092W, strain hpr5, active compounds read low 0.987 | locus YJL095W, strain BCK1 (second series), active compounds read low 0.982 | locus YJL095W, strain BCK1, active compounds read low 1.11 | locus YJL115W, strain asf1, active compounds read low 0.98 | locus YJL129C, strain trk1, active compounds read low 0.989 | locus YJL134W, strain LCB3, active compounds read low 1.02 | locus YJL154C, strain vps35, active compounds read low 0.987 | locus YJL164C, strain tpk1, active compounds read low 0.99 | locus YJL166W, strain qcr8, active compounds read low 0.992 | locus YJL168C, strain set2, active compounds read low 0.989 | locus YJL187C, strain SWE1 (second series), active compounds read low 1.03 | locus YJL187C, strain SWE1, active compounds read low 0.996 | locus YKL009W, strain mrt4, active compounds read low 0.937 | locus YKL068W, active compounds read low 0.978 | locus YKL085W, strain MDH1 (second series), active compounds read low 0.99 | locus YKL085W, strain MDH1, active compounds read low 0.99 | locus YKL160W, strain elf1, active compounds read low 1.01 | locus YKL190W, strain CNB1, active compounds read low 1.04 | locus YKR001C, strain vps1, active compounds read low 1.02 | locus YKR026C, strain gcn3, active compounds read low 0.988 | locus YKR091W, strain srl3, active compounds read low 0.994 | locus YLL001W, strain dnm1, active compounds read low 0.985 | locus YLL026W, active compounds read low 1 | locus YLL041C, strain sdh2, active compounds read low 1.01 | locus YLR027C, strain aat2, active compounds read low 1.01 | locus YLR039C, strain RIC1, active compounds read low 1.16 | locus YLR058C, strain SHM2, active compounds read low 1.04 | locus YLR102C, strain apc9, active compounds read low 1.01 | locus YLR221C, strain rsa3, active compounds read low 1 | locus YLR258W, strain gsy2, active compounds read low 0.987 | locus YLR262C, strain YPT6 (second series), active compounds read low 0.898 | locus YLR262C, strain YPT6, active compounds read low 1.07 | locus YLR268W, strain sec22, active compounds read low 0.997 | locus YLR320W, strain mms22, active compounds read low 1 | locus YLR342W, strain FKS1 (second series), active compounds read low 1.04 | locus YLR342W, strain FKS1, active compounds read low 0.985 | locus YLR357W, strain rsc2, active compounds read low 1 | locus YLR370C, strain arc18, active compounds read low 0.983 | locus YLR371W, strain rom2, active compounds read low 1.02 | locus YLR384C, strain iki3, active compounds read low 1 | locus YLR418C, strain cdc73, active compounds read low 1.11 | locus YML016C, strain PPZ1, active compounds read low 1.03 | locus YML032C, strain rad52, active compounds read low 0.995 | locus YML120C, strain ndi1, active compounds read low 0.981 | locus YML124C, strain tub3, active compounds read low 1.01 | locus YMR058W, strain fet3, active compounds read low 0.984 | locus YMR078C, strain ctf18, active compounds read low 0.985 | locus YMR125W, strain sto1, active compounds read low 0.972 | locus YMR129W, active compounds read low 1 | locus YMR205C, strain PFK2, active compounds read low 1.01 | locus YMR223W, strain ubp8, active compounds read low 1 | locus YMR231W, strain pep5, active compounds read low 0.977 | locus YMR307W, strain GAS1, active compounds read low 1.3 | locus YNL067W, strain RPL9B, active compounds read low 1.03 | locus YNL071W, strain lat1, active compounds read low 0.978 | locus YNL128W, strain TEP1, active compounds read low 1.03 | locus YNL209W, strain ssb2, active compounds read low 0.998 | locus YNL233W, strain BNI4, active compounds read low 1.08 | locus YNL248C, strain rpa49, active compounds read low 0.958 | locus YNL250W, strain rad50, active compounds read low 1.01 | locus YNL271C, strain bni1, active compounds read low 0.987 | locus YNL298W, strain CLA4, active compounds read low 0.993 | locus YNL307C, strain MCK1, active compounds read low 1 | locus YNL322C, strain KRE1 (second series), active compounds read low 0.989 | locus YNR049C, strain mso1, active compounds read low 0.998 | locus YNR052C, strain pop2, active compounds read low 0.948 | locus YOL012C, strain htz1 1.2 | locus YOL147C, strain pex11, active compounds read low 1 | locus YOR001W, strain rrp6, active compounds read low 0.985 | locus YOR061W, strain CKA2, active compounds read low 1.02 | locus YOR069W, strain VPS5, active compounds read low 1.02 | locus YOR070C, strain gyp1, active compounds read low 0.997 | locus YOR080W, strain dia2, active compounds read low 0.984 | locus YOR083W, strain WHI5, active compounds read low 0.986 | locus YOR106W, strain vam3, active compounds read low 0.946 | locus YOR136W, strain idh2, active compounds read low 0.985 | locus YOR144C, strain elg1, active compounds read low 0.996 | locus YOR184W, strain ser1, active compounds read low 0.98 | locus YOR265W, strain rbl2, active compounds read low 0.992 | locus YOR270C, strain vph1, active compounds read low 0.87 | locus YOR290C, strain snf2, active compounds read low 0.984 | locus YOR316C, strain cot1, active compounds read low 0.991 | locus YPL051W, strain arl3, active compounds read low 0.997 | locus YPL055C, strain LGE1, active compounds read low 1.13 | locus YPL078C, strain atp4, active compounds read low 0.966 | locus YPL106C, strain sse1, active compounds read low 0.988 | locus YPL240C, strain hsp82, active compounds read low 0.997 | locus YPL241C, strain CIN2, active compounds read low 1.04 | locus YPR119W, strain clb2, active compounds read low 1.01 | locus YPR141C, strain kar3, active compounds read low 1 | locus YPR163C, strain tif3, active compounds read low 1 | locus YPR167C, strain met16, active compounds read low 0.993 | strain wtn01, active compounds read low 0.984
